Measurements reported in PubChem BioAssay (NCATS).
Results filed as inconclusive are left out. Calls of active or inactive are those of the source. Calls come from the whole dose curve; as a rule, active = well fitted inhibition curve with a large enough effect; inconclusive = small, poorly fitted or top-dose-only effect; inactive = no such curve, though single readings can be large or run the other way.

Target: Cytochrome P450 2C9 (Homo sapiens) (UniProt P11712)
Assay: qHTS Assay for Inhibitors and Substrates of Cytochrome P450 2C9 (AID 883); note: nearly all actives have a fitted effect of over 60% in size
Conditions: recombinant CYP2C9, luciferin-H luminescence, 60 min; series mostly up to 11.4 µM
Procedure, shortened: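 Inhibition of CYP2C9 is scored as loss of luminescence, with 57uM sulphaphenazole defining 100% inhibition. Substrate Luciferin-H is used at 100uM, equal to its KM; enzyme at 10nM in 25mM KPO4, 60 min at 37C with NADPH regeneration.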
% is set by controls: 0 for no effect and ±100 for the full control effect; potency is the fitted concentration of half-maximal effect.

Chain of Cytochrome P450 2C9 (Homo sapiens) (P11712 whole entry, looked up): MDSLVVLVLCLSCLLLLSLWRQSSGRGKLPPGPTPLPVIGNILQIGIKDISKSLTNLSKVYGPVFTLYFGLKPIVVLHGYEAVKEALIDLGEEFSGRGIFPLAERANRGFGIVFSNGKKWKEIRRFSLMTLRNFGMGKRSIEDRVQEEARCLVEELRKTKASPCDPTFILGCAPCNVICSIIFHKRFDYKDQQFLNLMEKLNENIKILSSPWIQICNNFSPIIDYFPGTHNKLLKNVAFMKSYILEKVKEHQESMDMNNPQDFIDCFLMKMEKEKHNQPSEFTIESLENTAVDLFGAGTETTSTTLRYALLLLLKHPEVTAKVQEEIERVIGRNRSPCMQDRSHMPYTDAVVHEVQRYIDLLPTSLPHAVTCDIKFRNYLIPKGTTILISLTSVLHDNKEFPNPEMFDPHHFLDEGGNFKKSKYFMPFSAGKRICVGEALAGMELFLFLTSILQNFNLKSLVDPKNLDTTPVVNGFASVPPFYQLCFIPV

Potency, inactive:
COC(=O)NC(CC(C)=O)c1ccc2c(c1)OCO2 (stereo not given), CC1CCC2C(=O)OC(COc3ccc(C(C)(C)C)cc3)CN2C1c1ccc(Br)cc1 (stereo not given), COC(=O)NC(c1ccc2ccccc2c1)C(C(C)=O)C(=O)OC (stereo not given), COC(=O)CC1=COC2OCC3=CC[C@@H]1C32 (stereo not given in full), COC(=O)CC1=COC(O)C2C(CO)=CC[C@@H]12 (stereo not given in full), CCOC(=O)OCC1OC(c2ccc(C(C)=O)cc2)C=CC1OC(=O)OCC (stereo not given), CCOC(=O)OCC1OC(c2ccccc2)C=CC1Oc1ccc2oc(=O)cc(C)c2c1 (stereo not given), CCCCCCC1Cc2cc(OC)c(OC)cc2C(C(C(=O)OCC)C(=O)OCC)O1 (stereo not given), Cc1c(OCc2ccccc2)cccc1OCc1ccccc1, CC1(C)OC(C(O)(c2cc(F)c(F)c(F)c2)c2cc(F)c(F)c(F)c2)C(C(O)(c2cc(F)c(F)c(F)c2)c2cc(F)c(F)c(F)c2)O1 (stereo not given), CC12CC3OS(=O)OC3CC3C4C(C(OCc5ccccc5)C31)C42 (stereo not given), COC(=O)NC(c1cccc(F)c1)[C@@]1(C(=O)OC)CCCC1=O (stereo not given in full), CC(C)C(=O)NC(=O)C1CCCN1C(=O)/C=C/c1ccccc1 (stereo not given), CC1(C)OC(C(O)(c2cccc3c2oc2ccccc23)c2cccc3c2oc2ccccc23)C(C(O)(c2cccc3c2oc2ccccc23)c2cccc3c2oc2ccccc23)O1 (stereo not given), COC(=O)NC(c1ccccc1)C(C#N)C(=O)OC (stereo not given), COc1cc(C2NC(C(=O)O)Cc3c2[nH]c2ccccc32)cc(OC)c1OC (stereo not given), CCC(=O)CC(NC(=O)OC)c1ccc(F)cc1 (stereo not given), Cc1ccc(C#CC2C=CC(Oc3ccc4c(c3)OCO4)C(CO)O2)c(C)c1 (stereo not given), COC(=O)NC(c1cccc(F)c1)[C@]1(C(C)=O)CCCC1=O (stereo not given in full), COC(=O)NC(c1cccc(F)c1)C(C(C)=O)C(=O)OC (stereo not given)

Potency, active:
CC(=O)c1ccc(C2C=CC(Oc3ccc(-c4ccccc4)cc3)C(CO)O2)cc1 (stereo not given) 3.98 µM, COc1cccc(/C=C/C2=CC3(C)CC2(C)C(c2cccc(OC)c2)CC3=O)c1 (stereo not given) 3.16 µM

Target: Cytochrome P450 3A4 (Homo sapiens) (UniProt P08684)
Assay: qHTS Assay for Inhibitors and Substrates of Cytochrome P450 3A4 (AID 884); note: nearly all actives have a fitted effect of over 50% in size
Conditions: recombinant CYP3A4, Luciferin-PPXE luminescence; series mostly up to 57.1 µM
Procedure, shortened: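 20 nM human CYP3A4 with 25 uM Luciferin-PPXE (at KM) in 200 mM KPO4, preincubated 10 min with compound; NADPH regeneration started a 60 min RT reaction. Luciferin detected by luminescence, normalized to 57 uM ketoconazole as full inhibition.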

Chain of Cytochrome P450 3A4 (Homo sapiens) (P08684 whole entry, looked up): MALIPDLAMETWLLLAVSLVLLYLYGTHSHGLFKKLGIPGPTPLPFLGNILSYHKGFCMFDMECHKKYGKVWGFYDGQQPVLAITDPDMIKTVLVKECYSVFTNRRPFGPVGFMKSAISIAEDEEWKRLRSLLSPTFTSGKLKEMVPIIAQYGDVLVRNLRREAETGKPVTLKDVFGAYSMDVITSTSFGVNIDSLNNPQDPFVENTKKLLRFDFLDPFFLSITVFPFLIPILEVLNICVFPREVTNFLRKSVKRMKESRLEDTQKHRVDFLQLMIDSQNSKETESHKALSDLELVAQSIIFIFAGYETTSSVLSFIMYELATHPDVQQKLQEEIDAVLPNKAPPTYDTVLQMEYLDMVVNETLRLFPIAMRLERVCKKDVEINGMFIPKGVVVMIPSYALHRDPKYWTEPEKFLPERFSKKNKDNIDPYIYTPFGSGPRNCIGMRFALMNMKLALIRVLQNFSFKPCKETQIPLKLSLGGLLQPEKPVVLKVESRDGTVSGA

Activity change, negative = inhibition, inactive:
CCOP(=O)(CC(C(C)=O)C(O)c1ccccc1)OCC (stereo not given) -15.8% [at 11.4 µM], O=C(/C=N/O)NCCCCNC(=O)/C=N/O -14.7% [at 11.4 µM], CCOC(=O)[C@]1(C(/C=C/c2ccco2)NC(=O)OC)CCCC1=O (stereo not given in full) -21.5% [at 11.4 µM], CCOC(=O)CCCCC1=CC2=CC(=O)C(C)(O)C(=O)C2=CO1 (stereo not given) -20.4% [at 11.4 µM], COc1cc(C2c3[nH]c4ccccc4c3CC3C(=O)N4C(Cc5c([nH]c6ccccc56)C4c4cc(OC)c(OC)c(OC)c4)C(=O)N32)cc(OC)c1OC (stereo not given) -16.6% [at 11.4 µM], CNc1ccccc1C(=O)OCC(=O)c1ccccc1 -18.7% [at 11.4 µM], COc1cccc(C2NC(C(=O)O)CCC2C)c1 (stereo not given) -16.8% [at 11.4 µM], C=CCc1cccc(C2NC(C(=O)O)CCC2C)c1 (stereo not given) -20.1% [at 11.4 µM], CC12C=C(/C=C/C=C/c3ccco3)C(C)(C1)C(/C=C/c1ccco1)CC2=O (stereo not given) 5.62% [at 11.4 µM], CC(=O)Nc1ccc(C2NC(C(=O)O)CCC2C)cc1 (stereo not given) -21% [at 11.4 µM], O=C1C2Cc3c([nH]c4ccccc34)C(c3ccccc3)N2C(=O)C2Cc3c([nH]c4ccccc34)C(c3ccccc3)N12 (stereo not given) -20.8% [at 11.4 µM], OCC1OC(c2ccccc2)C=CC1Oc1cc(Cl)cc(Cl)c1 (stereo not given) 5.16% [at 11.4 µM], COC(=O)NC(/C=C/c1ccco1)[C@@]1(C(=O)OC)CCCC1=O (stereo not given in full) 2.43% [at 11.4 µM], CC1C=CCCOC1c1ccccc1 (stereo not given) -13.6% [at 11.4 µM], CCN1C(C)=C(C(=O)OC)C(c2ccccc2)N2C(=O)[C@@]3(C(=O)OC)O[C@@]12C1C(=O)N(C)C(=O)C13 (stereo not given in full) -27.7% [at 11.4 µM]

Potency, active:
CCCCC1CN2C(CCC(C)C2c2ccc(Br)cc2)C(=O)O1 (stereo not given) 3.98 µM, COc1ccc(OCC2CC3C(CCC(C)C3c3ccc(Br)cc3)C(=O)O2)cc1 (stereo not given) 3.98 µM, COC(=O)NC(CC(C)=O)c1ccc2c(c1)OCO2 (stereo not given) 3.98 µM
